Only some compounds are listed: those with a hit (about 2.8% of all), similar ones and a draw of the others.
PI5P4Ka inh: PI5P4K alpha (human) kinase inhibition. PI5P4Kalpha enzyme, ADP-Glo luminescence, 60 min; hits give low values. max response, %. 330,000 compounds, 1.2% hits; active means max response of -50% or lower; inconclusive means between -30% and -50%; inactive means -30% or higher; further: value at the top dose of about 77 µM; on the % scale 0 is the no-effect control and ±100 the full control effect
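ADP-Glo luminescence end-point read after a 60 min room-temperature kinase reaction of PI5P4Kalpha plus substrate, initiated with ATP at 5 microM final. Buffer: 0.038 M HEPES pH 7.4, EGTA, 0.1% CHAPS, 5% DMSO.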
POLI inh: DNA polymerase iota (human) inhibition. Q9UNA4. Pol iota fluorescent replication assay, 10 min. Potency, µM (titrated, usually from 115 µM), inactives show top-dose activity, negative = inhibition, actives largely listed as inhibitors. 390,000 compounds, 1% hits; further: potency means the concentration at half of the fitted maximal effect
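Pol iota at 10 nM preincubated 15 min with compounds at room temperature; reaction started with fluorescent substrate, 50 nM final. Fluorescence read kinetically at 0 and 10 min; buffer-only wells as negative control.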
POLB inh: inhibitors of human DNA polymerase beta. Pol beta primer extension/strand displacement, fluorescence kinetic. P06746. 340,000 compounds, 1.3% hits. Potency, µM (series often up to 114 µM), inactives show at the top dose activity change, negative = inhibition, most hits filed as inhibitors; further: potency means the concentration at half of the fitted maximal effect; on the % scale 0 is the no-effect control and ±100 the full control effect
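Pol beta (10 nM) and compounds were preincubated 15 min at room temperature, then 50 nM substrate (final) started primer extension/strand displacement. Reads were taken at 0 and 10 min; concentration-response data were fitted to a four-parameter Hill equation.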
POLH inh: blocks human DNA polymerase eta activity; recombinant Pol eta, fluorescent DNA replication assay; Potency, µM (doses to about 114 µM), for inactives: at the highest dose activity change, negative = inhibition, hits mostly inhibitors; 390,000 compounds, 1.2% hits; AID 588591; further: potency means the concentration at half of the fitted maximal effect; on the % scale 0 is the no-effect control and ±100 the full control effect
Target sequence (Q9Y253 whole entry, looked up): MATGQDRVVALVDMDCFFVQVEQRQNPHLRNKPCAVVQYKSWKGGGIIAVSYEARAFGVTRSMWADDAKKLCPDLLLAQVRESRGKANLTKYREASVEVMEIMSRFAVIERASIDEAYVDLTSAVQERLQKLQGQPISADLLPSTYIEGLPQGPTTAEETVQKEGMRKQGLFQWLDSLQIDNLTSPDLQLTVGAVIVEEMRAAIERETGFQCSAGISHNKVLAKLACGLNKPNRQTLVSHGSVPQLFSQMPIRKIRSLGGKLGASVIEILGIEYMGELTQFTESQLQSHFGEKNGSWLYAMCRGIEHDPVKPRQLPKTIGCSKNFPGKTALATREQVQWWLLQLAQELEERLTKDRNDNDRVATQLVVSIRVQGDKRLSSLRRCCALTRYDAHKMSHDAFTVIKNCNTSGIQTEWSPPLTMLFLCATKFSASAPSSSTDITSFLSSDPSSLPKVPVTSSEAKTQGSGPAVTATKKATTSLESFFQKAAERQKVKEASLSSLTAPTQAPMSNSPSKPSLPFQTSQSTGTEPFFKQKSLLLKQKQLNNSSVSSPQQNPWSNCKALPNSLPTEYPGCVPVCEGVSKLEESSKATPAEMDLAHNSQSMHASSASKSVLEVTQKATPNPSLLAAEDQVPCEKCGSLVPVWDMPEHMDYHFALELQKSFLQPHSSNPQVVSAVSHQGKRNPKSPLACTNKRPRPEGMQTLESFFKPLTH
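Pol eta at 10 nM preincubated with compounds 15 min at room temperature; reaction started with fluorescent substrate (50 nM final) and read kinetically at 0 and 10 min.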
POLK inh: blocks human DNA polymerase kappa activity; Q9UBT6; 400,000 compounds, 0.53% hits; Potency, µM (doses to about 107 µM), without a hit: top-dose activity, negative = inhibition, hits mostly inhibitors; purified Pol kappa, fluorescent DNA synthesis assay, 10 min; further: potency means the concentration at half of the fitted maximal effect; on the % scale 0 is the no-effect control and ±100 the full control effect
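Fluorescent qHTS in 1536-well format: enzyme (10 nM) and compound sat 15 min at room temperature before 50 nM substrate (final) was added. Signal taken at 0 and 10 min; no-enzyme buffer wells were negative controls.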
WRN inhibitor: blocks human WRN helicase. AID 651768. WRN helicase unwinding, fluorescent forked duplex, kinetic. 360,000 compounds, 0.46% hits. Potency, µM (titrated, usually from 114 µM), for inactives: at the highest dose activity change, negative = inhibition, most hits filed as inhibitors. Q14191; further: potency means the concentration at half of the fitted maximal effect; on the % scale 0 is the no-effect control and ±100 the full control effect; nearly all actives have a fitted effect of over 55% in size
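WRN at 20 nM final preincubated with compound 15 min at room temperature; reaction started with 100 nM fluorophore/quencher forked duplex oligonucleotide and 2 mM ATP final. Unwinding followed kinetically by red fluorescence (ex 525, em 598 nm).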
An asterisk follows results filed as active; [ ] = remark or other dose. Unless noted, the call rests on the fitted dose curve; in most records, active means well fitted curve in the direction sought with a large enough effect; inconclusive means small, poorly fitted or top-dose-only effect, or another doubt; inactive means no such curve, though single readings can be large; an effect the other way counts as inactive or inconclusive.

How did O=C(/C=C/c1cnc2ccccc2n1)NC12CC3CC(CC(C3)C1)C2 do in these assays?
PI5P4Ka inh: 0.5; POLI inh: 1.8%; POLB inh: 56.2µM*; POLH inh: 2.9%; POLK inh: -17.1%; WRN inhibitor: -14.0%

How did O=C(O)COc1ccc(/C=C/C(=O)c2ccc3ccccc3c2)cc1 do in these assays?
PI5P4Ka inh: -11.8; POLI inh: 17.8µM*; POLB inh: -11.3%; POLH inh: 25.1µM*; POLK inh: -13.4%; WRN inhibitor: inconclusive

Results for Cc1ccc(Cl)cc1NC(=O)c1cc2ccccc2cc1O ?
PI5P4Ka inh: 1.6; POLI inh: -2.7%; POLB inh: 25.1µM*; POLH inh: 2.4%; POLK inh: -8.5%; WRN inhibitor: -8.1%

What do the screens show for `N#C/C(=C/c1ccc(-c2cc(C(=O)O)cc(C(=O)O)c2)o1)c1nc2ccccc2s1`?
POLB inh: 20µM*

How did CCc1nc(C)c(C(=O)N2CCCC(C(=O)Nc3cccc(-c4cccc(C)c4)c3)C2)o1 (stereo unspecified) do in these assays?
PI5P4Ka inh: -0.9; POLI inh: 4.0%; POLB inh: 9.2%; POLH inh: -0.6%; POLK inh: -10.4%; WRN inhibitor: -7.5%

How did CCC1=NN2C(=N)/C(=C\c3cccn3-c3ccc(C)cc3C)C(=O)N=C2S1 do in these assays?
PI5P4Ka inh: -25.4; POLI inh: inconclusive; POLB inh: 39.8µM*; POLH inh: 50.1µM*; POLK inh: -25.8%; WRN inhibitor: -17.6%

Results for CC(=O)C1=C(O)C(=O)N(CCc2c[nH]c3ccccc23)C1c1ccc(C)cc1 (stereo unspecified) ?
PI5P4Ka inh: 0.8; POLI inh: 16.9%; POLB inh: -5.5%; POLH inh: -21.6%; POLK inh: -3.9%; WRN inhibitor: 8.3%

How did CCOC(=O)Nc1ccc(C(=O)Oc2ccccc2)c(O)c1 do in these assays?
POLI inh: inconclusive; POLB inh: 2.9%; POLH inh: -10.6%; POLK inh: -12.8%; WRN inhibitor: -5.0%

What do the screens show for `CCCCCN(C(=O)CCC(=O)OC(C)C(=O)Nc1ccccc1C)c1c(N)n(CCCC)c(=O)[nH]c1=O` (stereo unspecified)?
PI5P4Ka inh: 2.3; POLH inh: -4.0%; WRN inhibitor: -1.5%

What do the screens show for `CCc1nc(SCC(=O)Nc2nccs2)c2oc3ccccc3c2n1`?
PI5P4Ka inh: 0.6; POLI inh: 31.6µM*; POLB inh: 15.8µM*; POLH inh: inconclusive; POLK inh: -20.3%; WRN inhibitor: inconclusive

Results for Cc1ccc(-c2cc(C(=O)Nc3nccs3)c3ccccc3n2)c(C)c1 ?
PI5P4Ka inh: -0.7; POLI inh: 4.4%; POLB inh: -2.4%; POLH inh: -22.6%; POLK inh: -12.7%; WRN inhibitor: -13.1%

Results for O=C(CSc1nc2[nH]ncc2c(=O)[nH]1)Nc1cccc(Cl)c1 ?
PI5P4Ka inh: 0.5; POLI inh: -8.1%; POLH inh: -14.6%; POLK inh: 6.4%; WRN inhibitor: -7.2%

What do the screens show for `CC(C)(C)c1cc(=O)n(-c2ccccc2)[nH]1`?
PI5P4Ka inh: -3.4; POLI inh: 7.08µM*; POLB inh: inconclusive; POLH inh: inconclusive; POLK inh: -12.8%; WRN inhibitor: -18.9%

What do the screens show for `CS[C@@H]1SC[C@H]2C(=O)N(C)C(C(C)C)C(=O)OC[C@@H](NC(=O)c3cnc4ccccc4n3)C(=O)N[C@@H](C)C(=O)N(C)[C@H]1C(=O)N(C)C(C(C)C)C(=O)OC[C@@H](NC(=O)c1cnc3ccccc3n1)C(=O)N[C@@H](C)C(=O)N2C` (stereo partly specified)?
POLK inh: 21.2µM*

What do the screens show for `O=C(COC(=O)CCNS(=O)(=O)c1cccs1)Nc1ccccc1`?
PI5P4Ka inh: 3.8; POLI inh: 10.7%; POLH inh: -3.5%; POLK inh: 1.9%; WRN inhibitor: 0.5%

What do the screens show for `C[C@H]1C=CC(=O)C[C@H]1c1c(F)cccc1Cl`?
POLI inh: -22.6%; POLK inh: -2.8%

Results for COc1ccc2c(c1)C=C/C2=C/c1ccc(N(C)C)cc1 ?
POLI inh: 27.1%; POLK inh: -17.3%

What do the screens show for `COC(=O)c1cn(CCOc2ccccc2F)c2ccccc12`?
PI5P4Ka inh: 19.2; POLI inh: -0.2%; POLB inh: 89.1µM*; POLH inh: -10.6%; POLK inh: -19.9%; WRN inhibitor: -16.2%

How did C#CCN1C(=O)C(O)(CC(=O)/C=C/c2ccco2)c2ccccc21 (stereo unspecified) do in these assays?
PI5P4Ka inh: -26.1; POLI inh: 35.5µM*; POLB inh: inconclusive; POLH inh: inconclusive; POLK inh: inconclusive; WRN inhibitor: -4.9%

Results for C#CCOCCOCCOCCNc1nc(N2CCN(C(=O)[C@H](Cc3ccc(O)cc3)n3cc([C@@H](N)CC(C)C)nn3)CC2)nc(N2CCN(C(=O)[C@H](Cc3ccc(O)cc3)n3cc([C@@H](N)CC(C)C)nn3)CC2)n1 ?
POLB inh: 31.6µM*

How did CN(C)CCCn1cc(C2=C(c3c[nH]c4ccccc34)C(=O)NC2=O)c2ccccc21 do in these assays?
POLK inh: -12.5%[19.4 µM]

How did CCN(CC)c1ccc(NC(=O)C2CCN(S(=O)(=O)c3ccc4c(c3)oc(=O)n4C)CC2)c(C)c1 do in these assays?
POLI inh: -9.8%; POLB inh: 22.8%; POLH inh: 3.4%; POLK inh: -5.5%

Results for CCN(CC)c1ccc(/C=C2\CCC(/C=N/NC(=O)c3ccc(=O)n(C)c3)=C2N2CCOCC2)cc1 ?
PI5P4Ka inh: -16.1; POLI inh: 40.7%; POLB inh: -10.9%; POLH inh: -14.5%; POLK inh: -12.2%; WRN inhibitor: -7.0%

What do the screens show for `CCC(C)(C)C1CCc2c(sc(NC(=O)C3c4ccccc4Oc4ccccc43)c2C(N)=O)C1` (stereo unspecified)?
POLI inh: -1.9%; POLB inh: 1.3%; POLH inh: -5.8%; POLK inh: -22.0%

Results for COc1ccc(CN2CCN(c3nc4ccccc4s3)CC2)cc1 ?
PI5P4Ka inh: 3.6; POLI inh: 100.8%; POLB inh: 14.7%; POLH inh: -0.9%; POLK inh: -13.8%; WRN inhibitor: 2.7%

What do the screens show for `O=C(NN=Cc1c[nH]c2ccccc12)NN=Cc1c[nH]c2ccccc12`?
PI5P4Ka inh: -88.6*; POLH inh: -12.4%; WRN inhibitor: -19.7%

Results for CN(C)c1ccc(/C=C/c2sc3ccccc3[n+]2CCCCI)cc1 ?
POLI inh: 79.4µM*; POLK inh: 50.1µM*

Compound activity (PubChem)
